In PubChem BioAssay (Tox21):
Several values for one entry are separate records, joined by “and”; a condition that tells them apart may be missing. Equal values may be shown once. Inconclusive results are not listed. Where a call stands in place of a potency, no number is given. Activity calls are given as the source filed them. Unless noted, calls follow the shape of the dose curve; as a rule, active = well fitted curve in the direction sought with a large enough effect in the repeat runs; inconclusive = weak or mixed curves; inactive = no such curve, though single readings can be large; an effect the other way counts as inactive or inconclusive.

Key:
[1] = qHTS assay for identifying genotoxic compounds that show differential cytotoxicity against isogenic chicken DT40 cell lines with known DNA damage response pathways - Rev3 mutant cell line (AID 743014); also: nearly all actives have a fitted effect of over 55% in size; also: potency is read from the fitted curve at half-maximal effect
[2] = molecular target: Glucocorticoid receptor (Homo sapiens) (UniProt P04150); assay: qHTS assay to identify small molecule antagonists of the glucocorticoid receptor (GR) signaling pathway (AID 720692; active = well fitted inhibition curve with a large enough effect in the signal ratio in the repeat runs, not every such curve was filed as active; the % refers to the signal ratio; also: potency is read from the fitted curve at half-maximal effect)
In short: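 GR-bla HeLa cells carrying a GRE-driven beta-lactamase reporter received compound after 4 h plating, then dexamethasone (5 nM final). After 18 h at 37C, the FRET substrate was loaded for 2 h at room temperature and fluorescence read.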

[3] = molecular target: Androgen receptor (Homo sapiens) (UniProt P10275); assay: qHTS assay to identify small molecule agonists of the androgen receptor (AR) signaling pathway using the MDA cell line (AID 743040; also: nearly all actives have a fitted effect of over 20% in size; also: potency is read from the fitted curve at half-maximal effect)
In short: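 Human breast carcinoma MDA-kb2 reporter cells (MMTV-luc, AR/GR elements) were treated for 16 h at 37C in 0% CO2 following a 5 h settling period. Signal was quantified by ONE-Glo luminescence.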

[4] = molecular target: Androgen receptor (Homo sapiens) (UniProt P10275); assay: qHTS assay to identify small molecule antagonists of the androgen receptor (AR) signaling pathway using the MDA cell line (AID 743042; also: nearly all actives have a fitted effect of over 55% in size; also: potency is read from the fitted curve at half-maximal effect)
In short: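 MDA-kb2 breast carcinoma cells carrying MMTV-luciferase (AR/GR responsive) were co-treated with compounds and the agonist R1881 for 16 h at 37C. Inhibition read as ONE-Glo luminescence; CellTiter-Fluor fluorescence measured in parallel for cytotoxicity.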

[5] = molecular target: Estrogen receptor (Homo sapiens) (UniProt P03372); assay: qHTS assay to identify small molecule antagonists of the estrogen receptor alpha (ER-alpha) signaling pathway (AID 743069; active = well fitted curve in the direction sought with a large enough effect in the signal ratio in the repeat runs, not every such curve was filed as active; the % refers to the signal ratio)
In short: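 Reporter cells (ER-alpha-bla, HEK293 background) are conditioned overnight in stripped-serum medium (2% charcoal-stripped FBS). Compound and 17beta-estradiol exposure runs 18 hr at 37C, 5% CO2.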

[6] = molecular target: Androgen receptor (Homo sapiens) (UniProt P10275); assay: qHTS assay to identify small molecule antagonists of the androgen receptor (AR) signaling pathway (AID 743035; active = well fitted inhibition curve with a large enough effect in the signal ratio in the repeat runs, not every such curve was filed as active; the % refers to the signal ratio; also: potency is read from the fitted curve at half-maximal effect)
In short: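 HEK293 cells stably carrying UAS-beta-lactamase reporter, 2,000/well, given compounds plus R1881 agonist and incubated 16 h at 37C. LiveBLAzer B/G FRET substrate then added for 2 h at room temperature before fluorescence reading.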

[7] = qHTS assay for small molecule agonists of the p53 signaling pathway (AID 651631; calls by dose curve; also: nearly all actives have a fitted effect of over 15% in size; also: potency is read from the fitted curve at half-maximal effect)
In short: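 Agonist mode screen using a stably integrated beta-lactamase gene under p53 response elements in HCT-116 cells. Compound exposure lasts 16 h at 37 °C; fluorescence intensity is measured following 2 h FRET substrate loading.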

[8] = molecular target: Androgen receptor (Homo sapiens) (UniProt P10275); assay: qHTS assay to identify small molecule agonists of the androgen receptor (AR) signaling pathway (AID 743036; active = well fitted activation curve with a large enough effect in the signal ratio in the repeat runs, with a control signal flat, not every such curve was filed as active; the % refers to the signal ratio; also: potency is read from the fitted curve at half-maximal effect)
In short: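 Quantitative HTS of the Tox21 10K library in HEK293 cells bearing a stably integrated UAS-controlled beta-lactamase reporter. Compound exposure lasted 16 h at 37C. Reporter activity was detected by FRET substrate fluorescence after 2 h at room temperature.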

Chain of Estrogen receptor (Homo sapiens) (P03372 whole entry, looked up): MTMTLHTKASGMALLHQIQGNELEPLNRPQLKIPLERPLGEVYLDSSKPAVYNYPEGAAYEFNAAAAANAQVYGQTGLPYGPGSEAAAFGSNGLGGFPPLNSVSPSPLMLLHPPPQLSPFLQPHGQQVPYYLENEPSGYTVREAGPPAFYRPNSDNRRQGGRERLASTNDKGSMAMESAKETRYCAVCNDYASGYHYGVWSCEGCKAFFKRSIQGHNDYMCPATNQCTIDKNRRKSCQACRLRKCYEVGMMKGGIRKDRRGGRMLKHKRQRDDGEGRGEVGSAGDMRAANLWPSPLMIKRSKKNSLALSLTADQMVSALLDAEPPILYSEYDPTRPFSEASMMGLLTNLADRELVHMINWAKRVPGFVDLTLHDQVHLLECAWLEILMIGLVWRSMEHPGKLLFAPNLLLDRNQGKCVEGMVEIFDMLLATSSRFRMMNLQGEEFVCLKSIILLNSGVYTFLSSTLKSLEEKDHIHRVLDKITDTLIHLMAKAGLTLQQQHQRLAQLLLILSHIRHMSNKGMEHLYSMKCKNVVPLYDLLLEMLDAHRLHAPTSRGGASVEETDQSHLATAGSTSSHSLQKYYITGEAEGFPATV
Chain of Glucocorticoid receptor (Homo sapiens) (P04150 whole entry, looked up): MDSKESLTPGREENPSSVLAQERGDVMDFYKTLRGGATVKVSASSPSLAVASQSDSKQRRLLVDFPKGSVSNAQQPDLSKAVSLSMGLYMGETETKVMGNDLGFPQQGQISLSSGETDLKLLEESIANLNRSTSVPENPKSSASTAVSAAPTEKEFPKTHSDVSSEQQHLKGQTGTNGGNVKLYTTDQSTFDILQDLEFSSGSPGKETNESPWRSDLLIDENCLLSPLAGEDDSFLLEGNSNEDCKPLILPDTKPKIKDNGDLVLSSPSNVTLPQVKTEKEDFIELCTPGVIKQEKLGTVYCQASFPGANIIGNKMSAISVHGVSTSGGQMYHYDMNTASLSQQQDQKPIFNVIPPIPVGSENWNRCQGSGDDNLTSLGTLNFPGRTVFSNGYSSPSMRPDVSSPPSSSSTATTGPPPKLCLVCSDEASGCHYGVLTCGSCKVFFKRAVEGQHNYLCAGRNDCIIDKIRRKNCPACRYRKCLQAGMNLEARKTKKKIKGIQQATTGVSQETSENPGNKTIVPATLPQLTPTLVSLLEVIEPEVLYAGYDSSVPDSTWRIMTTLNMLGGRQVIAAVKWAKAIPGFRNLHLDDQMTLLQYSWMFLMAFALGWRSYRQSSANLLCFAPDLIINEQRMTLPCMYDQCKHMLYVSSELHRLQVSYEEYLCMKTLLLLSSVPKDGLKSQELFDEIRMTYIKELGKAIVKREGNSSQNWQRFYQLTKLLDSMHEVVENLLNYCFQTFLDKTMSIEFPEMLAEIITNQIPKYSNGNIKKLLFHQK
Chain of Androgen receptor (Homo sapiens) (P10275 whole entry, looked up): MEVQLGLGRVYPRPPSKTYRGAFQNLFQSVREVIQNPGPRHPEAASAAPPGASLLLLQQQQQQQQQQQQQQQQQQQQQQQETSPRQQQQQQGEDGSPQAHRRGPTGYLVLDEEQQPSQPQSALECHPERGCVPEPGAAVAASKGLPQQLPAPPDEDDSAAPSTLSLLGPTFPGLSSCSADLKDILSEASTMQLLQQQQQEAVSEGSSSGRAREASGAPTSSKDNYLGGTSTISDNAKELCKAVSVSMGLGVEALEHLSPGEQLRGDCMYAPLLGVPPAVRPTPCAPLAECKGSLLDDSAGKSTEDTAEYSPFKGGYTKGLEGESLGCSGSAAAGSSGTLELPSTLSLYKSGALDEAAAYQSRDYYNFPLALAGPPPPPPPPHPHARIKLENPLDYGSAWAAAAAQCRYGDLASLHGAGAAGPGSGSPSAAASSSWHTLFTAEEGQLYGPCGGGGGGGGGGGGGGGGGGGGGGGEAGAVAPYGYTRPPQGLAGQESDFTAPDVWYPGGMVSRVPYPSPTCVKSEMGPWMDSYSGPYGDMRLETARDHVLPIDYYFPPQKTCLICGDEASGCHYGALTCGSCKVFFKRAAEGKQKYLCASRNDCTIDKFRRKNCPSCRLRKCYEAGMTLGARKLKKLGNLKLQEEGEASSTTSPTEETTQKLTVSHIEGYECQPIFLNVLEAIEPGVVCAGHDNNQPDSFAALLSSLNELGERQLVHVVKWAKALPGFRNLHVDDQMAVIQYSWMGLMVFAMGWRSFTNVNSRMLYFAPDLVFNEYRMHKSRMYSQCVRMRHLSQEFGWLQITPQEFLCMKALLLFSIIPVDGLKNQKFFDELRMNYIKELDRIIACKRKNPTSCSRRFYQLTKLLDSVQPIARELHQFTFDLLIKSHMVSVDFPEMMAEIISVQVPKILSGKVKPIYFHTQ

In the case of `Cc1cc(C)cc(C(=O)OC2C[C@H]3CC[C@@H](C2)N3C)c1` (stereo partly drawn), the Potency [1] is reported as 1.88 µM (active).
In the case of `CNC(=O)Oc1ccccc1C(=O)Nc1ccccc1`, the Potency [2] is reported as “inactive”, the Potency [3] is reported as “inactive” and the Potency [4] is reported as “inactive”. For the same compound, the Potency [5] was “inactive”.
With `Oc1cccc[c]1[Hg][Cl]` the Potency [1] was 0.75 µM (active), the Potency [6] was 6.74 µM (active) and the Potency [3] was “inactive”. For the same compound, the Potency [4] was 4.22 µM (active).
For `C[C@]12CC[C@H]3[C@@H](CCC4=C(Cl)C(=O)CC[C@@]43C)[C@@H]1CC[C@@H]2O`, the Potency [7] was “inactive”, the Potency [1] was 9.44 µM (active) and the Potency [6] was “inactive”. The Potency [8] was 3 nM (active), the Potency [3] was 0.0019 µM (active) and the Potency [4] was “inactive”.
In the case of `CCCC(C)C1(CC)C(=O)NC(=O)NC1=O` (stereo not drawn), the Potency [1] is reported as “inactive” and the Potency [5] is reported as “inactive”.
For `CCCCCc1cc(O)c2c(c1)OC(C)(C)[C@@H]1CCC(C)=C[C@@H]21`, the Potency [1] was 13.3 µM (active), the Potency [8] was “inactive” and the Potency [3] was “inactive”. For the same compound, the Potency [4] was “inactive”.
With `CCCCCCC(=O)O[C@H]1CC[C@H]2[C@@H]3CC[C@H]4CC(=O)C=C(C)[C@]4(C)[C@H]3CC[C@]12C` the Potency [1] was “inactive”.
In the case of `CCC1C(C)=NN=C(c2ccc(OC)c(OC)c2)c2cc(OC)c(OC)cc21` (stereo not drawn), the Potency [7] is reported as “inactive”.
With `CN(C)CCCCCCN(C)C` (tested in a mixture with another compound) the Potency [2] was “inactive” and the Potency [1] was “inactive”.
With `COC([CH2][Hg])CNC(=O)c1ccccc1OCC(=O)O` (stereo not drawn) the Potency [2] was “inactive” and the Potency [5] was “inactive”.
For `CN1CCCC(=C(c2cccs2)c2cccs2)C1`, the Potency [1] was “inactive”, the Potency [6] was “inactive” and the Potency [8] was “inactive”. For the same compound, the Potency [3] was “inactive” and the Potency [4] was “inactive”.
For `O=C1C=C2C=C[C@@H]3C[C@@]2(O1)[C@H]1CCCCN31`, the Potency [2] was 4.25 µM (active) and the Potency [1] was 10.6 µM (active).
For `C=C[C@H]1CN2CC[C@H]1C[C@@H]2[C@@H](O)c1ccnc2ccccc12`, the Potency [2] was “inactive”.
With `C/C(=C\c1csc(C)n1)[C@@H]1C[C@@H]2O[C@]2(C)CCC[C@H](C)[C@H](O)[C@@H](C)C(=O)C(C)(C)[C@@H](O)CC(=O)O1` the Potency [1] was 0.0024 µM (active), the Potency [6] was 0.0239 µM (active) and the Potency [3] was “inactive”. The Potency [4] was “inactive” and the Potency [5] was “inactive”.
In the case of `C#CCN1CC(=O)N(COC(=O)C2C(C=C(C)C)C2(C)C)C1=O` (stereo not drawn), the Potency [7] is reported as “inactive”, the Potency [2] is reported as “inactive” and the Potency [1] is reported as “inactive”. For the same compound, the Potency [5] was “inactive”.
For `[H+].[H+].[Hg+2].[O-]B([O-])[O-].[c-]1ccccc1`, the Potency [7] was 1.33 µM (active) and the Potency [1] was 0.531 µM (active).
In the case of `CCC1(c2ccccc2)C(=O)NC(=O)N(C(=O)c2ccccc2)C1=O` (stereo not drawn), the Potency [2] is reported as “inactive” and the Potency [1] is reported as “inactive”.
For `CC(C)CCC(=O)O[C@H]1CC[C@H]2[C@@H]3CCC4=CC(=O)CC[C@]4(C)[C@H]3CC[C@]12C`, the Potency [2] was 6.01 µM (active), the Potency [1] was “inactive” and the Potency [6] was “inactive”. For the same compound, the Potency [8] was 10.7 nM (active), the Potency [3] was 0.0042 µM (active) and the Potency [4] was “inactive”.
In the case of `OC[C@@H](O)[C@H]1O[C@@H]2O[C@@H](C(Cl)(Cl)Cl)O[C@@H]2[C@H]1O`, the Potency [2] is reported as “inactive” and the Potency [5] is reported as “inactive”.
With `NCC[C@H](O)C(=O)N[C@@H]1C[C@H](N)[C@@H](O[C@H]2O[C@H](CN)[C@@H](O)[C@H](O)[C@H]2N)[C@H](O[C@@H]2O[C@H](CO)[C@@H](O)[C@H]2O)[C@H]1O` the Potency [1] was “inactive”, the Potency [3] was “inactive” and the Potency [4] was “inactive”.
With `Oc1ccc2c3c1O[C@H]1[C@@H](O)CC[C@@]4(O)[C@@H](C2)N(CC2CCC2)CC[C@]314` the Potency [2] was “inactive” and the Potency [4] was “inactive”.
In the case of `OC(c1ccccc1)(c1ccccc1)C1CN2CCC1CC2` (stereo not drawn), the Potency [2] is reported as “inactive”, the Potency [6] is reported as “inactive” and the Potency [3] is reported as 26.6 µM (active). For the same compound, the Potency [4] was “inactive” and the Potency [5] was “inactive”.
In the case of `c1csc(C2(N3CCCCC3)CCCCC2)c1`, the Potency [7] is reported as “inactive”, the Potency [1] is reported as “inactive” and the Potency [5] is reported as “inactive”.
In the case of `O=C1Nc2ccc(Cl)cc2C(c2ccccc2Cl)=NC1O` (stereo not drawn), the Potency [7] is reported as “inactive”, the Potency [2] is reported as “inactive” and the Potency [1] is reported as “inactive”. For the same compound, the Potency [6] was “inactive”, the Potency [8] was “inactive” and the Potency [3] was “inactive”. The Potency [5] was “inactive”.
For `CCCC(=O)OC(C(Cl)(Cl)Cl)P(=O)(OC)OC` (stereo not drawn), the Potency [1] was “inactive”, the Potency [6] was “inactive” and the Potency [8] was “inactive”. For the same compound, the Potency [3] was 33.5 µM (active) and the Potency [4] was “inactive”.
With `C=CCC1(C(C)CCC)C(=O)N=C(S)NC1=O` (stereo not drawn) the Potency [7] was “inactive”, the Potency [2] was “inactive” and the Potency [1] was “inactive”. The Potency [8] was “inactive”, the Potency [3] was “inactive” and the Potency [4] was “inactive”.
For `CCC/C=C/C=C/C(=O)O[C@H]1/C(=C/C(=O)OC)C[C@H]2C[C@H]([C@@H](C)O)OC(=O)C[C@H](O)C[C@@H]3C[C@H](OC(C)=O)C(C)(C)[C@](O)(C[C@@H]4C/C(=C/C(=O)OC)C[C@H](/C=C/C(C)(C)[C@]1(O)O2)O4)O3`, the Potency [2] was “inactive” and the Potency [1] was 0.0038 µM (active).
With `CCN1C[C@]2(COC)[C@H](O)C[C@H](OC)[C@@]34[C@@H]5C[C@@]6(O)[C@H](OC(=O)c7ccccc7)[C@@H]5[C@@](OC(C)=O)([C@@H]([C@H](OC)[C@H]23)[C@@H]14)[C@@H](O)[C@@H]6OC` the Potency [7] was “inactive”, the Potency [1] was “inactive” and the Potency [5] was “inactive”.
In the case of `CN(C)[C@H](Cc1ccccc1)c1ccccc1`, the Potency [1] is reported as “inactive” and the Potency [5] is reported as “inactive”.
For `Oc1cc[c]([Hg][Cl])cc1`, the Potency [7] was 23.7 µM (active), the Potency [6] was 19 µM (active) and the Potency [3] was “inactive”. For the same compound, the Potency [4] was 8.41 µM (active) and 5.96 µM (active).
